We go through 37 compounds from PubChem BioAssay (NCI).

Values joined by “and” are separate entries in the source; they are usually repeats but may differ in a detail not shown here. Equal values may be shown once. The panel holds about 83,000 compounds, 20% with a hit somewhere; the sample as a whole holds those more often.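 Single-dose data. Exposure time 48 hours. Values below 10 considered active.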 Active and inactive are the calls of the source.

The assay relates to MDA-MB-468 breast. Briefly: NCI-60 one-dose screen, 48 h (100 = growth as untreated, 0 = no growth, -100 = all killed). The conditions noted are these: 10 µM unless noted.

As to `COC1=C(OC)C(=O)C(CCCCCCCCCCO)=C(C)C1=O`, the growth was -34.8% (active).

As to `C=CC(=O)Nc1cccc(-c2nc(SC)nc(NCCN3CCOCC3)c2C#N)c1`, the growth is 97.8% (inactive).

On to `CN(C)c1ccc(/C=C/c2c(F)cccc2F)cc1`, for which the growth is 81.3% (inactive).

Regarding `Cn1cc(-c2csc(-c3ccc(Cl)cc3)n2)c2cccnc21`, the growth was -69.1% [100 µM] (active).

Turning to `COc1cc(-c2ccc(N=Nc3ccc4c(S(=O)(=O)O)ccc(N)c4c3O)c(OC)c2)ccc1N=Nc1ccc2c(S(=O)(=O)O)ccc(N)c2c1O`, the growth is 120% (inactive).

For the compound `CC(C)[C@@]12C[C@@H](OC(=O)COC(=O)c3ccccc3)[C@@](C)(O1)[C@@H]1CC[C@@H](C)[C@H]1[C@@H]2OC(=O)/C=C/c1ccccc1`, the growth was 85.4% (inactive).

As for `O=C1/C=C/[C@@H](O)[C@@H]2C[C@@H](O)C[C@H]2/C=C/CCC[C@@H](C(F)(F)F)O1`, the growth is -40.7% (active).

For the compound `CCN1CCN(c2ccc(Nc3ncc4ccc5ncn(C(C)C)c5c4n3)nc2)CC1`, the growth is -41.3% (active).

As for `Cc1c(C(N)=O)sc2nc(SCC(=O)Nc3ccc(Cl)cc3)n(-c3ccccc3)c(=O)c12`, the growth was 106% (inactive).

Turning to `COc1ccc(C2NC(=O)Nc3ccccc32)c(OC)c1` (configuration not stated), the growth was 103% (inactive).

As to `O=C(C1=Cc2cc3ccccc3n2Cc2cnnn21)c1ccc(O)cc1`, the growth is 62.2% (inactive).

For the compound `FC(F)(F)c1cc(Nc2ccc3cc(OCCCN4CCOCC4)ccc3n2)ccc1Cl`, the growth is 31.1% (inactive).

As for `COc1cc(/C=C/C(=O)c2ccc(NC(=O)CSc3nnc(-c4ccc(-c5nc6ccc(Cl)cc6[nH]5)cc4)o3)cc2)cc(OC)c1OC`, the growth is 103% (inactive).

With `CN1CCC(n2cc(Nc3ncc4c(=O)n(-c5c(Cl)cccc5Cl)cc(Br)c4n3)cn2)CC1`, the growth is 12.7% (inactive).

`c1ccc(-c2nc(N3CCNCC3)c3nc(-c4ccccc4)oc3n2)cc1`: the growth is -37.2% (active).

Regarding `COC(=O)c1cnc2c(c1)Oc1ccc(Cl)cc1-c1cc(C)nn1-2`, the growth is 92% (inactive).

For `Cc1cc(Nc2ccc(OCc3ccccc3)cc2)nc2cc(O)ccc12`, the growth is 6.48% (active).

Consider `Cc1ccc(Cc2cnc(NC(=O)c3cc(Br)cs3)s2)cc1`, for which the growth was 30% (inactive).

Take `CCCCOC(=O)c1ccc(NC(=O)CCl)cc1`: the growth was 50% (inactive).

On to `C[C@]12CC[C@H](O)CC1=CC[C@@H]1[C@@H]2CC[C@]2(C)C(c3cccnc3)=CC[C@@H]12`, for which the growth was 15.2% (inactive).

Consider `C=C1C(=O)O[C@H]2[C@H]1CC/C(COC(=O)c1cccc3ccccc13)=C\CC[C@@]1(C)O[C@@H]21`, for which the growth is -45.1% (active).

For `CCCCOC(=O)c1cccc([N+](=O)[O-])c1`, the growth was 101% (inactive).

For `CN=S(=O)(NC(=O)c1ccc(Cl)cc1Cl)c1ccc(Br)s1` (configuration not stated), the growth was 88.3% (inactive).

On to `Nc1c(C(=O)c2ccc(Cl)s2)sc2nc3c(cc12)CCCC3`, for which the growth was 69.1% (inactive).

On to `CCN(CC)c1ccc(/C=C2\Oc3ccc(O)c(I)c3C2=O)cc1`, for which the growth is 61.6% (inactive).

`CCCCCc1c(C)[nH]c(/C=C2\N=C(c3ccc[nH]3)C=C2OCc2ccccc2)c1C`: the growth was -51.6% [100 µM] (active).

`Cc1[nH]nc2c1C(c1cnn(C)c1)C(C#N)=C(N)O2` (configuration not stated): the growth is 92.4% (inactive).

Consider `NC(=S)n1c(=O)n(-c2cccc(C(F)(F)F)c2)c(=O)c2cc(-c3ccc(F)cc3F)ccc21`, for which the growth was 1.23% (active).

Regarding `Cc1ccc(Cl)cc1N1CCN(C(=O)[C@@H]2C[C@@H]2c2ccc(F)cc2)CC1`, the growth was 75.3% (inactive).

As to `COc1cc(-c2nc(-c3nc4ccccc4[nH]3)cc3c2[nH]c2ccccc23)cc(OC)c1OC`, the growth is 42.1% (inactive).

For the compound `COc1cc(-c2nc(SCCC(C)C)nc(N3CCOCC3)c2C#N)cc(OC)c1OC`, the growth is 98.2% (inactive).

Consider `CN(C)c1ccc(-c2ccc(-c3ccc(C(=N)N)cc3)s2)cc1`, for which the growth is -69.7% (active).

Consider `CCC(C)C1NC(=O)C(CCNCS(=O)(=O)O)NC(=O)C(NC(=O)C(CCNCS(=O)(=O)O)NC(=O)C(NC(=O)C(CCNCS(=O)(=O)O)NC(=O)CCCCC(C)C)C(C)O)CCNC(=O)C(C(C)O)NC(=O)C(CCNCS(=O)(=O)O)NC(=O)C(CCNCS(=O)(=O)O)NC(=O)C(C(C)CC)NC1=O` (configuration not stated), for which the growth is 16% (inactive).

Consider `Nc1cc(-c2c[nH]c3ccc(Cl)cc23)nc2cc(-c3c[nH]c4ccc(Cl)cc34)nn12`, for which the growth was 68.2% (inactive).

Regarding `CCN(CC)CCOc1ccc2c(c1)C(=O)c1cc(OCCN(CC)CC)ccc1-2`, the growth is 14.9% (inactive) and -13.8% (active).

With `CCOC(=O)c1cc(C(=O)c2ccc(Br)cc2)n2cc(C)cc(C)c12`, the growth was 108% (inactive).

In the case of `COc1ccc(Oc2ccc(C3CC(c4cc(OC)c(OC)c(OC)c4)=NN3C(C)=O)cc2)cc1` (configuration not stated), the growth was 4.96% (active).
